Screening data from PubChem BioAssay.
Only a selection was taken, and hits are over-represented in it overall.
Ba CapD inh: blocks the Bacillus anthracis CapD enzyme | actives 0.23% (n = 140,000) | z-score (concentration not given with the values) | purified CapD enzyme, fluorescence intensity read-out; active compounds read low | AID 492967; in the data active = z-score mostly below about -2.9, no sharp cut-off; inactive = mostly above about -1.9
* hit, by the source's call.

SMILES	Ba CapD inh
Cc1noc(/C=C/N(C)C)c1S(=O)(=O)NC1CCCCC1	-4.2*
CCCCn1c(/N=C/c2nc3ccccc3n2C)nc2ccccc21	0.11
O=C(CN1C(=O)COc2ccccc21)Nc1ccc(Cl)cc1	0.06
Cc1cc(C=C2C(=O)CCCC2=O)c(C)n1-c1ccccc1	-0.49
CCO/C=C1/SC(=S)N(CCc2ccc(Cl)cc2)C1=O	-2.1
CCN(CC)C(=S)Oc1ccc(Br)cc1C(=O)NCCc1ccncc1	0.41
COC(=O)/C(C#N)=C/c1ccccc1C	-4.3*
COc1ccc(N2CCN(C(=O)OCc3ccccc3F)CC2C)cc1 (stereo unspecified)	0.24
CN1C(=O)/C(=C/c2ccc(I)o2)C(=O)NC1=S	-9.7*
CC(C(=O)O)N1C(=O)/C(=C\c2ccco2)SC1=S (stereo unspecified)	-4.9*
CC(=O)Oc1ccc(-n2c(C)cc(C=C3C(=O)N(C)C(=O)N(C)C3=O)c2C)cc1	-0.6
Cc1cccc(NC(=O)c2ccccc2NC(=O)c2cccc(S(=O)(=O)N3CCOCC3)c2)c1	-0.2
CN1C(=O)/C(=C/c2cn(CC(=O)N3CCCC3)c3ccccc23)C(=O)NC1=S	-0.42
COc1ccc(Cn2cccc2C2=NCCO2)cc1	-0.68
N#CC1=C(N)OC2=C(C(=O)CCC2)C12C(=O)Nc1ccc(Br)cc12 (stereo unspecified)	0.01
Clc1cccc(NCc2cn3ccccc3n2)c1	-0.03
CCN1CCN(C(=O)c2ccccc2NS(C)(=O)=O)CC1	0.56
CCO/C=C1\SC(=S)N(c2ccc(Cl)cc2)C1=O	0.45
O=C(O)CC/C(=N\Nc1ccc([N+](=O)[O-])cc1)c1ccccc1	-3.6*
COc1cc(-c2[nH]nc3c2C(c2cccc(Br)c2)C(C#N)=C(N)O3)cc(OC)c1OC (stereo unspecified)	0.35
O=C(NCC1CCCO1)c1ccc(-n2cc(-c3nc4ccccc4o3)cn2)cc1 (stereo unspecified)	1.8
S=c1[nH]nc(-c2cccnc2)n1/N=C/C=C/c1ccco1	-2.5
COC(=O)/C(C#N)=C1\NC(C)=NC(SC)=C1C#N	-0.86
CC(C(=O)O)N1C(=O)/C(=C/c2ccccc2Cl)SC1=S (stereo unspecified)	-1.8
CCc1ccc(NC(=O)CSc2nc3ccccc3c(=O)n2CC2CCC(C(=O)NCc3ccco3)CC2)cc1 (stereo unspecified)	-0.5
SMILES	Ba CapD inh
O=C(NCCCO)Nc1ccc2nc(-c3ccco3)c(-c3ccco3)nc2c1	-7.3*
CC1=NN(c2cccc(S(N)(=O)=O)c2)C(=O)C1	-0.93
CCOc1ccc(NC(=O)COC)cc1	0.26
COC(=O)/C(C#N)=C/c1ccc(C)o1	-1.4
CCOC(=O)c1sc(/N=C/c2c(C)[nH]n(-c3ccc(C)cc3)c2=O)c(C#N)c1C	0.21
CCCCOc1ccc(C2C(N3C(=O)c4ccccc4C3=O)C(=O)N2c2ccc(C)c(Cl)c2)cc1 (stereo unspecified)	-0.44
CCOC(=O)c1nc2ccccc2c(C)c1C	-0.98
CCOC(=O)c1sc(COc2ccccc2OC)nc1C	-2.7*
CCCOc1ccc(Cl)cc1C(=O)O	-0.66
O=C(NCCSCc1ccco1)Nc1cc(Cl)cc(Cl)c1	0.21
CC1=C(C)CS(=O)N(S(=O)(=O)c2cccc([N+](=O)[O-])c2)C1 (stereo unspecified)	-0.17
O=C1CCCC2=C1C(c1ccco1)c1c([nH]n(-c3ccccc3)c1=O)N2 (stereo unspecified)	-2.6
CC(=O)Oc1ccc(C2Nc3c(C(=O)O)ccc([N+](=O)[O-])c3C3C=CCC32)cc1 (stereo unspecified)	-2.7*
CCOC(=O)C1CCN(CN2C(=O)C3(OCC(C)(c4ccccc4)CO3)c3ccccc32)CC1 (stereo unspecified)	-0.55
O=C(O)c1ccc2[nH]c3c(c2c1)CSCC3	-7.4*
Cc1ccc(/C=C2/SC(=S)N(C(C)C(=O)O)C2=O)o1 (stereo unspecified)	-0.01
O=C(Nc1ccc(N2CCOCC2)cc1)Nc1ccc2nc(-c3ccco3)c(-c3ccco3)nc2c1	-3.7
COc1ccc(CCNC(=O)CSc2nc3ccccc3c(=O)n2CCc2ccc(S(N)(=O)=O)cc2)cc1OC	-0.94
CC1=NN(c2cc(S(=O)(=O)O)c3cccc(S(=O)(=O)O)c3c2)C(=O)C1	-5.7*
CCCCCc1ccc(-c2ccc(C(=O)Nc3ccc(Cl)c4c3C(=O)c3ccccc3C4=O)cc2)cc1	0.15
COc1cc(OC)cc(-c2nc3ccccc3c(=O)n2OC(=O)C2CCC(C(C)(C)C)CC2)c1 (stereo unspecified)	-0.37
COc1cc([N+](=O)[O-])ccc1-c1ccc(/C=C2/C(=O)NC(=O)N(c3ccccc3)C2=O)o1	-0.25
COC(=O)c1ccccc1NC(=O)c1ccc(N2CC3CC(C2)c2cccc(=O)n2C3)c(NC(=O)c2ccc(OC)cc2)c1 (stereo unspecified)	0.75
CN(C)CCOC(=O)c1ccc2[nH]c3c(c2c1)CSCC3	39
CC(=O)Nc1ccc(NC(=O)c2ccco2)cc1	0.43
SMILES	Ba CapD inh
COc1ccc(C)cc1N=Cc1ccc(C)s1	-0.025
CC(C)OC(=O)C(C)N=Cc1ccccc1 (stereo unspecified)	0.39
Cc1cc(C)c(C(=O)O)c(CC(C)(C)C(=O)N2CCN(c3cccc(C(F)(F)F)c3)CC2)c1	-0.6
CCCCN(C(=O)c1sc2nc3n(c(=O)c2c1C)CCCCC3)C1CCN(C(C)=O)CC1	-0.27
Cc1cc(C)n(-c2ccc(N=NC3=C(O)CCCC3=O)cc2)n1	-4.4*
Fc1ccccc1C1N(Cc2ccccc2)CCCN1Cc1ccccc1	25
CC(=O)Nc1ccc(-n2c(C)ccc2C)c(C(=O)O)c1	-4.8*
Cc1noc(/C=C/N(C)C)c1S(=O)(=O)NCCN1CCC(Cc2ccccc2)CC1	-2.5
Oc1c(C(c2ccccc2)N2CCOCC2)ccc2cccnc12 (stereo unspecified)	-0.8
O=C(CN1C(=O)C2C3C=CC(C3)C2C1=O)Nc1ccc2ccccc2c1 (stereo unspecified)	0.33
CCOC(=O)c1nc2ccccc2n(C(C)=O)c1=O	-6.6*
CC(=O)Nc1ccc(N/C=C/C(=O)c2ccco2)cc1	-5.8*
CN(C1CCCCC1)S(=O)(=O)N1CCCC(C(=O)NCCCc2ccccc2)C1 (stereo unspecified)	-0.1
O=C(Nc1nc(SCc2ccc(F)cc2)ns1)c1cccs1	-0.32
O=C(Nc1cccc(C(=O)c2ccccc2)c1)c1ccc([N+](=O)[O-])cc1	-0.51
COc1cc(-c2cc(-c3ccccc3)nc(SCC(=O)Nc3ncccn3)c2C#N)cc(OC)c1OC	1
CCN(CC)C(=O)c1cccc(S(=O)(=O)N(C)C)c1	-0.075
O=C(O)CCN1C(=O)/C(=C/c2ccccc2)SC1=S	-0.57
CC(=O)n1c(N)nc2ccccc21	-0.48
COc1nc(-c2ccccc2)cc(C(F)(F)F)n1	0.12
CC(C)(C)c1ccc(CN2CCN(C(=O)c3ccc(-n4nc(-c5ccccc5)cc4-c4ccccc4)cc3)CC2)cc1	-0.08
CC(=O)Nc1ccc(NC(=O)c2ccccc2C(=O)O)cc1	-0.15
CCO/C=C1\SC(=S)N(/N=C/c2cccc(Cl)c2)C1=O	-4.4*
O=C1CCCc2nc(N3CCCCC3)sc21	-4.3*
CCOc1ccc(-n2c(=S)sc3c2nc(SCc2cc(=O)n4cc(Cl)ccc4n2)n2c4ccccc4nc32)cc1	0.26
SMILES	Ba CapD inh
N#Cc1ccc(Oc2ccc(N3C(=O)CCC3=O)cc2)cc1	-0.055
COc1cc(OC)c(OC)cc1/C=N/NC(=O)c1ccc(C(F)(F)F)cc1	-1
O=C(NNC(=O)c1ccc2nccnc2c1)OCc1cc2c(cc1[N+](=O)[O-])OCO2	-1.1
COc1ccc(C2CC2/C(=N/OC(=O)c2ccc(C)cc2)c2ccccc2)cc1 (stereo unspecified)	-0.51
CC1C/C(=C\c2ccccn2)C(=O)/C(=C/c2ccccn2)C1 (stereo unspecified)	-1.2
CCCn1c(/N=C/c2c[nH]c3ccccc23)nc2ccccc21	-4.1*
O=C(Cc1ccccc1)c1ccc(O)cc1	-0.055
Fc1ccccc1C1N(Cc2ccccc2)CCN1Cc1ccccc1	-0.3
